Measured values published in PubChem BioAssay (Tox21).
Inconclusive results are not listed. Activity calls are given as the source filed them. Unless noted, calls follow the shape of the dose curve; as a rule, active = well fitted curve in the direction sought with a large enough effect in the repeat runs; inconclusive = weak or mixed curves; inactive = no such curve, though single readings can be large; an effect the other way counts as inactive or inconclusive.

Experiments:
[1] = target: Thyrotropin receptor (Homo sapiens) (UniProt P16473); assay: qHTS assay to identify small molecule agonists of the thyroid stimulating hormone receptor (TSHR) signaling pathway (AID 1224843; calls by dose curve; also: nearly all actives have a fitted effect of over 45% in size)
Procedure, shortened: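 HEK293/TSHR, 800 cells/well; cpd 30 min RT; add cAMP-d2 + anti-cAMP-cryptate, 1 h RT; fluorescence read on plate reader. 15-pt titration, n=3.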

[2] = qHTS assay to identify small molecule agonists of H2AX (AID 1224845; active = well fitted activation curve with a large enough effect in the signal ratio in the repeat runs, not every such curve was filed as active; the % refers to the signal ratio)
Procedure, shortened: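 Wild-type CHO-K1 cells, plated overnight, exposed 3hr at 37C to 15 concentrations (0.76% DMSO final). Lysed, then HTRF anti-pH2AX (S139) cryptate and anti-H2AX-d2 antibodies, 24 hr room temperature; 665/620 nm emission read.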

[3] = qHTS assay to identify small molecule agonists of the hypoxia (HIF-1) signaling pathway (AID 1224846; active = well fitted activation curve with a large enough effect in the signal ratio in the repeat runs, not every such curve was filed as active; the % refers to the signal ratio)
Procedure, shortened: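 Compounds added to ME-180 cells carrying hypoxia-response-element beta-lactamase reporter (0.5% dialyzed FBS, 5 h preplating), 17 h at 37C; agonist activity detected by CCF4-AM B/G FRET read-out.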

[4] = qHTS assay to identify small molecule agonists of H2AX - cell viability counter screen (AID 1224847; calls by dose curve; also: top concentration of the series differs between compounds; nearly all actives have a fitted effect of over 30% in size)
Procedure, shortened: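 Wild-type CHO-K1 cells (10% FBS medium) were plated overnight at 37C, exposed to compounds at 15 concentrations for 3 hr at 37C (0.76% DMSO final), and viability was read as CellTiter-Glo luminescence after 30 min at room temperature.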

[5] = qHTS assay to identify small molecule antagonists of the estrogen related receptor (ERR) signaling pathway from Tox21 library (AID 1224848); also: nearly all actives have a fitted effect of over 50% in size
Procedure, shortened: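 Compounds dissolved in DMSO are pin-transferred onto ERR reporter cells (2,000 per well) that have settled for 6 h at 37 C. Plates then incubate 18 h at 37 C before ONE-Glo luciferase reagent and a luminescence read 30 min later.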

[6] = qHTS RealTime-Glo MT Cell Viability Assay in HepG2 cells - 24 hour (AID 1224867); also: nearly all actives have a fitted effect of over 50% in size
Procedure, shortened: (§1)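 Viability was tracked continuously by NanoLuc luminescence from prosubstrate reduced by living HepG2 cells, at successive time points over 40 h of compound exposure. Cells with reagent were preincubated 5 h at 37 °C before compound addition.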

[7] = qHTS RealTime-Glo MT Cell Viability Assay in HEK293 cells - 32 hour (AID 1224868); also: top concentration of the series differs between compounds; nearly all actives have a fitted effect of over 50% in size
Procedure, shortened: (§2)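 Viability tracked continuously by luminescence as live cells reduce a prosubstrate for NanoLuc; HEK293 cells preincubated 5 h, compound-treated at 37 C, and read at 0, 8, 16, 24, 32 and 40 h.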

[8] = A CellTox Green Cytotoxicity Assay to monitor cytotoxicity in HEK293 cells - 0 hour (AID 1224869); also: nearly all actives have a fitted effect of over 50% in size
Procedure, shortened: (§3)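 Fluorescence from a DNA-binding dye excluded by viable cells was measured repeatedly in the same HEK293 wells (600 cells/well) during continuous compound exposure at 37 C. Each assay gives one read point: 0, 8, 16, 24, 32 or 40 h.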

[9] = qHTS RealTime-Glo MT Cell Viability Assay in HepG2 cells - 40 hour (AID 1224870); also: nearly all actives have a fitted effect of over 50% in size
Procedure, shortened: (§4)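 HepG2 cells (600/well) mixed with RealTime-Glo MT reagent, settled 5 h at 37 C/5% CO2 before compound addition. Nonlytic NanoLuc luminescence from viable-cell prosubstrate reduction read repeatedly during 40 h treatment at 37 C.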

[10] = qHTS RealTime-Glo MT Cell Viability Assay in HEK293 cells - 16 hour (AID 1224872)
Procedure, shortened: as §2

[11] = qHTS RealTime-Glo MT Cell Viability Assay in HepG2 cells - 8 hour (AID 1224873); also: nearly all actives have a fitted effect of over 55% in size
Procedure, shortened: as §4

[12] = qHTS RealTime-Glo MT Cell Viability Assay in HEK293 cells - 40 hour (AID 1224874); conditions: RealTime-Glo luminescence; max response: stronger effect = lower value; also: nearly all actives have a fitted effect of over 50% in size
Procedure, shortened: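 Luminescence, which tracks viable cell number through reduction of the prosubstrate to a NanoLuc substrate, was read over continuous 37 C culture. Cells (600/well) were premixed with reagent and rested 5 h before 23 nL of compound in DMSO was pinned.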

[13] = A CellTox Green Cytotoxicity Assay to monitor cytotoxicity in HEK293 cells - 24 hour (AID 1224875); also: nearly all actives have a fitted effect of over 45% in size
Procedure, shortened: as §3

[14] = A CellTox Green Cytotoxicity Assay to monitor cytotoxicity in HepG2 cells - 16 hour (AID 1224876); also: nearly all actives have a fitted effect of over 45% in size
Procedure, shortened: (§5)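 Real-time cytotoxicity: fluorescence of a cell-impermeant cyanine dye binding DNA of dead HepG2 cells, measured repeatedly (0–40 h) during compound exposure at 37 C. Cells seeded 600/well with reagent, dosed after 5 h.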

[15] = qHTS RealTime-Glo MT Cell Viability Assay in HepG2 cells - 32 hour (AID 1224877); also: nearly all actives have a fitted effect of over 55% in size
Procedure, shortened: as §1

[16] = A CellTox Green Cytotoxicity Assay to monitor cytotoxicity in HepG2 cells - 24 hour (AID 1224878); also: nearly all actives have a fitted effect of over 45% in size
Procedure, shortened: as §5

[17] = A CellTox Green Cytotoxicity Assay to monitor cytotoxicity in HepG2 cells - 40 hour (AID 1224879); also: nearly all actives have a fitted effect of over 40% in size
Procedure, shortened: as §5

[18] = qHTS assay to identify small molecule agonists of the estrogen related receptor (ERR) signaling pathway from Tox21 library (AID 1224849; calls by dose curve; also: nearly all actives have a fitted effect of over 15% in size); conditions: ERR reporter cell line, ONE-Glo luciferase, 18 h; at 92.4 µM (top of the series) unless noted
Procedure, shortened: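 Luminescent agonist read-out (One-Glo, 30-minute room-temperature incubation) following 18-hour compound treatment at 37 C of the ERR cell line, which had been plated 6 hours before dosing.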

[19] = A CellTox Green Cytotoxicity Assay to monitor cytotoxicity in HEK293 cells - 40 hour (AID 1224871); also: nearly all actives have a fitted effect of over 45% in size
Procedure, shortened: as §3

[20] = qHTS assay to identify small molecule agonists of the hypoxia (HIF-1) signaling pathway - cell viability counter screen (AID 1224844; calls by dose curve; also: nearly all actives have a fitted effect of over 50% in size)
Procedure, shortened: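 Cytotoxicity measured by CellTiter-Glo ATP luminescence in the wells also read for beta-lactamase signal. Cells were HRE-bla ME-180 (2,000/well, 0.5% dialyzed FBS), exposed to compounds for 17 h at 37C.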
% is scaled to controls: 0 for no effect and ±100 for the full control effect.

Thyrotropin receptor (Homo sapiens), sequence (P16473 whole entry, looked up): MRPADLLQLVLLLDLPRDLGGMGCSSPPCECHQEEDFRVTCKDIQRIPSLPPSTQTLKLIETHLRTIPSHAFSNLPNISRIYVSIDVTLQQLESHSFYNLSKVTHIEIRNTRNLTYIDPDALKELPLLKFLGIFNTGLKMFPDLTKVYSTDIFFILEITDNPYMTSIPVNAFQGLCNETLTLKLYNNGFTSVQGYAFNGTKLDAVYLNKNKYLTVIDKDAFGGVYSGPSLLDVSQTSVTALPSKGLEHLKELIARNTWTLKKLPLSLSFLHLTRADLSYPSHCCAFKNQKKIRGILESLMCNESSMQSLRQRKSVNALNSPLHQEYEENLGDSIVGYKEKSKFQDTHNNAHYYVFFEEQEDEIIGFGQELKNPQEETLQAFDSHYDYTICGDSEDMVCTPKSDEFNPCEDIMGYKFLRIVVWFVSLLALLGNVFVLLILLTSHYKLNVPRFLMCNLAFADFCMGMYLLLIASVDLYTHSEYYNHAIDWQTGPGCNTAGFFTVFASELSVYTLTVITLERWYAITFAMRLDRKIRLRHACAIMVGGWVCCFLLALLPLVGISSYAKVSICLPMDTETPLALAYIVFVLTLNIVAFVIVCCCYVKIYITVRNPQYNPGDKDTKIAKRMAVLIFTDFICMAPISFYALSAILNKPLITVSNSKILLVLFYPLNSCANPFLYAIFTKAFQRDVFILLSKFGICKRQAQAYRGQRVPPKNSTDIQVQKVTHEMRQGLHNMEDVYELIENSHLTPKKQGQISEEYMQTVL

Cc1ccc2c(c1)OCC(=O)CO2
inactive: Potency [1] | outcome [2] | outcome [3] | Potency [4] | Potency [5] | outcome [6] | Potency [7] | outcome [8] | outcome [9] | Potency [10] | outcome [11] | max response [12] -8.18% | outcome [13] | outcome [14] | outcome [15] | outcome [16] | Potency [17]

C=C1CC/C=C(\C)CC[C@@H]2[C@@H]1CC2(C)C
inactive: Potency [1] | outcome [3] | Potency [5] | activity change, positive = activation [18] 0.265% | outcome [6] | Potency [7] | outcome [8] | outcome [9] | Potency [10] | outcome [11] | max response [12] 2.22% | outcome [13] | outcome [14] | outcome [15] | outcome [16] | Potency [17]

Nc1nnc(-c2cccc(Cl)c2Cl)c(N)n1
inactive: Potency [1] | outcome [2] | Potency [4] | outcome [8] | Potency [19] | outcome [13] | outcome [14] | outcome [16] | Potency [17]

BrCc1cccc(Oc2ccccc2)c1
inactive: Potency [1] | outcome [2] | outcome [3] | Potency [4] | Potency [5] | activity change, positive = activation [18] 0.526% | outcome [6] | Potency [7] | outcome [8] | Potency [19] | Potency [10] | outcome [11] | max response [12] -9.91% | outcome [13] | outcome [14]

CN(C)CCOCCO
inactive: Potency [1] | outcome [2] | outcome [3] | Potency [5] | activity change, positive = activation [18] 6.59% | outcome [6] | Potency [7] | outcome [8] | outcome [9] | Potency [10] | outcome [11] | max response [12] -8.11% | outcome [13] | outcome [14] | outcome [15] | outcome [16] | Potency [17]

Cc1ccsc1/C=C/C1=NCCCN1C
inactive: Potency [1] | outcome [2] | Potency [4] | Potency [5] | activity change, positive = activation [18] -1.39% [at 42.5 µM] | outcome [6] | Potency [7] | outcome [8] | outcome [9] | Potency [19] | Potency [10] | outcome [11] | max response [12] 2.37% | outcome [13] | outcome [14] | outcome [15] | outcome [16] | Potency [17]

Cc1c(I)c(=O)n(-c2ccccc2)n1C
inactive: Potency [1] | outcome [2] | outcome [3] | Potency [4] | Potency [5] | activity change, positive = activation [18] 2.79% [at 42.5 µM] | outcome [6] | Potency [7] | outcome [8] | outcome [9] | Potency [10] | outcome [11] | max response [12] -1.2% | outcome [13] | outcome [14] | outcome [15] | outcome [16] | Potency [17]

OCCN(CCO)c1cccc(Cl)c1
inactive: Potency [1] | outcome [2] | outcome [3] | outcome [6] | Potency [7] | outcome [8] | Potency [19] | Potency [10] | outcome [11] | max response [12] 0.212% | outcome [13] | outcome [14] | Potency [17]

CCCCCCOC(=O)CC
inactive: outcome [20] | outcome [3] | Potency [4] | Potency [5] | activity change, positive = activation [18] -0.0388% | outcome [6] | Potency [7] | outcome [8] | outcome [9] | Potency [19] | Potency [10] | outcome [11] | max response [12] 2.45% | outcome [13] | outcome [14] | outcome [15] | outcome [16] | Potency [17]

CCC(C)(CCC(C)C)C(=O)O (stereo unspecified)
inactive: outcome [20] | outcome [2] | outcome [3] | Potency [4] | Potency [5] | activity change, positive = activation [18] -1.46% | Potency [7] | outcome [8] | outcome [9] | Potency [19] | Potency [10] | outcome [11] | max response [12] 2.99% | outcome [13] | outcome [14] | outcome [15] | outcome [16] | Potency [17]

O=C(c1ccc(O)cc1)c1ccc(O)c(O)c1O
inactive: outcome [3] | Potency [5] | activity change, positive = activation [18] -5.51% | Potency [7] | outcome [8] | outcome [9] | Potency [19] | Potency [10] | outcome [11] | max response [12] -10.5% | outcome [13] | outcome [14] | outcome [15] | outcome [16] | Potency [17]

COc1ccc(S(=O)(=O)N2c3ccc(Cl)cc3[C@@](O)(c3ccccc3Cl)[C@H]2C(=O)N2CCC[C@@H]2C(N)=O)cc1OC
inactive: outcome [20] | outcome [3] | Potency [4] | outcome [6] | outcome [8] | outcome [9] | Potency [19] | outcome [11] | outcome [13] | outcome [14] | outcome [15] | Potency [17]
